Consider 31 compounds from PubChem BioAssay (NCATS).

The nature of assay [1]: qHTS for differential inhibitors of proliferation of Plasmodium falciparum line D10 (AID 1877;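 note: parasites grown with compound for 72 h before DNA staining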; note: potency is the fitted concentration of half-maximal effect). (In general: In qHTS, concentration-response curves come from the screen itself.)
A short description of assay [2]: qHTS for differential inhibitors of proliferation of Plasmodium falciparum line Dd2 (AID 1882).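 Note: series mostly up to about 29 µM; compound exposure of 72 h on infected erythrocytes; nearly all actives have a fitted effect of over 65% in size.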 The conditions noted are these: Potency: Plasmodium falciparum Dd2 proliferation inhibition. In outline:
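RBC culture, 0.3% parasitemia / 2.5% Hct final; cpd added by pin tool in DMSO; 72 h, 37 C, 5% CO2; lysis buffer + SYBR Green I, o/n RT dark; FI 485/535; norm. to artemisinin 0.29 uM and DMSO.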

Assay [3] in a line: qHTS for differential inhibitors of proliferation of Plasmodium falciparum line HB3 (AID 1886).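 Note: parasites grown with compound for 72 h before SYBR Green readout.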 Note: potency is the fitted concentration of half-maximal effect. The note with it: Potency: Plasmodium falciparum HB3 proliferation inhibition.
Assay [4] has as its target ATP-dependent DNA helicase Q1 (Homo sapiens) (UniProt P46063). Briefly: qHTS Validation Assay for Inhibitors of RecQ-Like Dna Helicase 1 (RECQ1) (AID 2353). In outline:
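RECQ1T1 50 nM; forked duplex (20 bp + 30-nt ss tails) 200 nM, ATP 2 mM final; pH 8.0, 2 mM MgCl2, 2.5 ug/ml poly(dI-dC); 15 min compound preincubation; discontinuous kinetic read over 2 h at RT.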

Assay [5] can be described thus: Cytometric Cell-Based qHTS for Inhibitors of the mTORC1 Signaling Pathway in MEF (Tsc2-/-, p53-/-) Cells (AID 2660).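 Note: Tsc2 and p53 null MEFs carrying empty vector with compound for 24 h; percent of cells above a phospho-rpS6 to PI ratio cutoff in each well; series mostly up to about 38 µM.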 In outline:
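Cells are plated, treated with compound for 24 hrs at 37 degree Celsius, then fixed, blocked and immunostained for phospho-rpS6 Ser235/236. Propidium iodide counterstain follows. Per-well % positive cells is derived from the PI-normalized phospho-S6 signal.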

The target in assay [6] is RecQ-like DNA helicase BLM (Homo sapiens) (UniProt P54132). Briefly: qHTS Validation Assay for Inhibitors of Bloom's syndrome helicase (BLM) (AID 2364). A digest of the protocol: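 Forked 20-bp duplex substrate (200 nM, TAMRA/BHQ-2) plus 2 mM ATP added after 15 min compound preincubation with 50 nM enzyme, pH 8.0, poly(dI-dC) 2.5 ug/ml. Strand separation followed by fluorescence (525/598 nm) over 2 h, normalized to enzyme-free and DMSO controls.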
Sequence of RecQ-like DNA helicase BLM (Homo sapiens) (P54132 whole entry, looked up): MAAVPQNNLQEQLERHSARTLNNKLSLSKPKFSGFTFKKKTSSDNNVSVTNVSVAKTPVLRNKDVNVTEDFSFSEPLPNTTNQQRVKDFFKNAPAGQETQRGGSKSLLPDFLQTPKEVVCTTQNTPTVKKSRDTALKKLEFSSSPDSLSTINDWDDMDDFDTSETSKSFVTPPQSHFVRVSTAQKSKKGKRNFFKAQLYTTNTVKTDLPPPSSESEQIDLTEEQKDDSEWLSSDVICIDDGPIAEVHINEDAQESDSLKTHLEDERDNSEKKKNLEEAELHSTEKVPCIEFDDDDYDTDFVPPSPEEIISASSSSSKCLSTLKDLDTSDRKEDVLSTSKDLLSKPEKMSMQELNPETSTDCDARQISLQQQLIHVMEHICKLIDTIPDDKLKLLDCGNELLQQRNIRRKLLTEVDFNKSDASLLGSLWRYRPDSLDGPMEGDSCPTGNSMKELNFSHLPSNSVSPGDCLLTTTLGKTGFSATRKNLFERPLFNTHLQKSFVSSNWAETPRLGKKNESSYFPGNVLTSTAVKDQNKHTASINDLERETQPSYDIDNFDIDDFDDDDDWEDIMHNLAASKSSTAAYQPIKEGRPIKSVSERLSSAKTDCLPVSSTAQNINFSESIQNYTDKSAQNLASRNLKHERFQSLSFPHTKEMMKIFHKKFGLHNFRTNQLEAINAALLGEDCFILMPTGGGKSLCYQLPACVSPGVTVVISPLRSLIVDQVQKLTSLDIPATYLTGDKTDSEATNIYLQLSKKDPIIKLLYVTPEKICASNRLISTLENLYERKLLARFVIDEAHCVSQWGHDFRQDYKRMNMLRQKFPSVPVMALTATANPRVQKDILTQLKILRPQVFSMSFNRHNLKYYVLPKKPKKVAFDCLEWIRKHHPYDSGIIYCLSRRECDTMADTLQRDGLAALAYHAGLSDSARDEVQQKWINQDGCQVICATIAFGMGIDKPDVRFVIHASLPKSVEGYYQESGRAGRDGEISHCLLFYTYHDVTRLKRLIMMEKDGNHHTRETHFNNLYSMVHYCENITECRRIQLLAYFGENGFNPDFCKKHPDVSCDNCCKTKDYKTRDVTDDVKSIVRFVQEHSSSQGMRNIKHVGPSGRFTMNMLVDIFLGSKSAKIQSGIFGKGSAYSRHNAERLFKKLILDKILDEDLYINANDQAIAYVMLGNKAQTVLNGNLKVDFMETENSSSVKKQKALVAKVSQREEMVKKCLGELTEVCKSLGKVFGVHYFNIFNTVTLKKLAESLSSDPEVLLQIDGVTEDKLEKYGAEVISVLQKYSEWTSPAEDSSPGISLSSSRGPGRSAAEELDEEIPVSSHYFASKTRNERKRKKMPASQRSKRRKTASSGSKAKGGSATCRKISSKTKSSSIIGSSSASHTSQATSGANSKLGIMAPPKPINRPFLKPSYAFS

The nature of assay [7]: qHTS for differential inhibitors of proliferation of Plasmodium falciparum line W2 (AID 1883).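 Note: parasites grown with compound for 72 h before lysis and staining.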 Note: potency is the fitted concentration of half-maximal effect. The conditions noted are these: Potency: Plasmodium falciparum W2 proliferation inhibition.
Assay [8] concerns the target Ferritin light chain (Equus caballus) (UniProt P02791). Briefly: qHTS Validation Assay for Identification of Novel General Anesthetics (AID 2323). Note: series mostly up to about 77 µM. A digest of the protocol:
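Competitive displacement of profluorescent 1-aminoanthracene (1-AMA, 50% saturated solution in PBS) from 10 uM horse-spleen apoferritin. Compounds incubated 10 min at room temperature; fluorescence read at 380 nm excitation/535 nm emission, normalized to free 1-AMA and complex, fitted with four-parameter Hill equation.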

Assay [9] is described as follows: qHTS Assay for Identification of Small Molecule Inducers of Hypoxia Response (AID 2120; active = well fitted curve in the direction sought with a large enough effect in the signal ratio, with a control signal flat, not every such curve was filed as active; the % refers to the signal ratio). In outline:
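Read-out: CCF4 FRET emission ratio 460nm/530nm (excitation 405nm), converted to %Activity, with AC50 fitted across a compound titration. ME-180 cells carried an HRE-driven beta-lactamase reporter; compound exposure 17 h, 37 degrees C.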

Inconclusive results are not listed. Activity calls are given as the source filed them. Unless noted, calls come from the whole dose curve; as a rule, active = well fitted curve in the direction sought with a large enough effect; inconclusive = small, poorly fitted or top-dose-only effect, or another doubt; inactive = no such curve, though single readings can be large; an effect the other way counts as inactive or inconclusive.

Sequence of ATP-dependent DNA helicase Q1 (Homo sapiens) (P46063 whole entry, looked up): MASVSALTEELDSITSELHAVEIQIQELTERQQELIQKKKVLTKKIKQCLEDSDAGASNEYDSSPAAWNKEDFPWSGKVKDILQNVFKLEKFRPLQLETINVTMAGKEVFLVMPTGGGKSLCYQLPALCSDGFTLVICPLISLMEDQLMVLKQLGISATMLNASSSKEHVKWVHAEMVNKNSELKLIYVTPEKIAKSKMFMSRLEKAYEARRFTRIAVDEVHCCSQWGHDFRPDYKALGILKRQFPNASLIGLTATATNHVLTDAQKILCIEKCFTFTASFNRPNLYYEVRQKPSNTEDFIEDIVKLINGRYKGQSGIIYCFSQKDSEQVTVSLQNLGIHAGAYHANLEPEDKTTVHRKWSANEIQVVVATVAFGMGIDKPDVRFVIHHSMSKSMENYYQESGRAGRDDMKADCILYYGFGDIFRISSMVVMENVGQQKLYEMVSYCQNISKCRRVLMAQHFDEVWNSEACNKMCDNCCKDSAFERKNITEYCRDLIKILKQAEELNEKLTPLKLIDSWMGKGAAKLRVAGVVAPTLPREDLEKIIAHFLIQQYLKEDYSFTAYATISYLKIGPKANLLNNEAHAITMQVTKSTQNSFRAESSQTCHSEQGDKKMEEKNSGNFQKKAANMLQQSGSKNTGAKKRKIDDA
Sequence of Ferritin light chain (Equus caballus) (P02791 2-175 limits assumed): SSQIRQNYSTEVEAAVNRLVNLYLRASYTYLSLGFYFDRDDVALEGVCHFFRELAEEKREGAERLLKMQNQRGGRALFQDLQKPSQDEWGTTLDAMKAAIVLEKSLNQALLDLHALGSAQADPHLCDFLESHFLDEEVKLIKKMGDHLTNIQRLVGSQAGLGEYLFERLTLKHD

As to `CCCN(CCC)CCc1cccc2c1CC(=O)N2`, the Potency entry in assay [1], in assay [2], in assay [3] and in [4] was “inactive” each time. Besides, in [5], the compound was classed as inactive.

Turning to `CCn1cc(C(=O)O)c(=O)c2cc3c(cc21)OCO3`, the Potency result in assay [1], in assay [2], in assay [4] and in assay [6] was “inactive” each time.

Take `CCOC(=O)C1=C(C)NC(C)=C(C(=O)OC)C1c1cccc(Cl)c1Cl` (stereo not given): the Potency in assay [1] is 15.8 µM (active); in assay [7], 8.91 µM (active); in [3], 12.6 µM (active). In addition, the Potency entry in assay [4] was “inactive”. The result in [5] was inactive.

Take `CCC(=O)c1ccc2c(c1)N(CCCN(C)C)c1ccccc1S2`: the Potency in [1] is 17.8 µM (active); in assay [7] it was 5.01 µM (active); in [3], 11.2 µM (active). The Potency result in assay [4] and in assay [6] was “inactive” in each case.

Regarding `FC(F)(F)c1ccccc1-n1ccnc1`, the Potency result in assay [1], in assay [2], in [3], in assay [4] and in assay [6] was “inactive” in each case. Moreover, in assay [8], the compound was classed as inactive.

With `CC(=O)Oc1cc(C(C)C)c(OCCN(C)C)cc1C`, the Potency result in assay [1], in assay [3] and in assay [4] was “inactive” throughout. Further, the Potency in [7] was 7.94 µM (active). Besides, the outcome in assay [8] and in assay [5] was inactive.

Consider `C[C@H](CS)C(=O)N1CCC[C@H]1C(=O)O`, for which the Potency entry in [1], in assay [7], in assay [3], in assay [4] and in assay [6] was “inactive” each time. In addition, the compound was classed as inactive in assay [5].

On to `Cc1nnc(SCC2=C(C(=O)O)N3C(=O)[C@@H](NC(=O)Cn4cnnn4)[C@H]3SC2)s1`, for which the Potency result in assay [1], in assay [2], in [3] and in [4] was “inactive” in each case. Besides, in [5], the outcome was inactive.

As for `c1cnc(N2CCN(Cc3ccc4c(c3)OCO4)CC2)nc1`, the Potency entry in [1], in assay [2], in [3], in assay [4] and in assay [6] was “inactive” throughout. For the same compound, the compound was classed as inactive in [8] and in [5].

For the compound `COCCOC(=O)C1=C(C)NC(C)=C(C(=O)OC(C)C)C1c1cccc([N+](=O)[O-])c1` (stereo not given), the Potency in [1] is 12.6 µM (active); in assay [7] it was 6.31 µM (active); in assay [3] it was 8.91 µM (active). The Potency result in [4] is “inactive”.

With `CN(C)CC[C@@H](c1ccc(Br)cc1)c1ccccn1`, the Potency entry in [1], in [3], in assay [4] and in [6] was “inactive” each time. The Potency in assay [7] was 1 µM (active). Moreover, the compound was called inactive in assay [8] and in assay [5].

`COc1ccc([C@@H]2Sc3ccccc3N(CCN(C)C)C(=O)[C@@H]2OC(C)=O)cc1`: the Potency result in [1] and in assay [4] was “inactive” throughout. Moreover, in [7], the Potency is 7.08 µM (active). Besides, in [5], the compound was classed as inactive.

On to `CCc1c(C)[nH]c2c1C(=O)C(CN1CCOCC1)CC2` (stereo not given), for which the Potency entry in [1], in assay [3] and in assay [4] was “inactive” throughout. In addition, in assay [8], the compound was called inactive.

Regarding `C[C@]12CCC(=O)C=C1CC[C@@H]1[C@@H]2C(=O)C[C@@]2(C)[C@H]1CC[C@]2(O)C(=O)CO`, the Potency entry in assay [1], in assay [2], in [3], in assay [4] and in assay [6] was “inactive” in each case.

In the case of `CCCOc1ccccc1-c1nc2n[nH]nc2c(=O)[nH]1`, the Potency result in assay [1], in [2], in [3] and in [4] was “inactive” each time. Moreover, the compound was called inactive in [8] and in assay [5].

In the case of `CC(C)[N+](C)(CCOC(=O)C1c2ccccc2Oc2ccccc21)C(C)C`, the figures for the Potency in [1], in assay [7] and in assay [3] were 11.2 µM (active), 8.91 µM (active) and 7.08 µM (active), respectively. Besides, the Potency entry in assay [4] and in assay [6] was “inactive” in each case. Further, in assay [5], the call was inactive.

For `CN(C)CCOC(=O)COc1ccc(Cl)cc1`, the Potency result in [2], in assay [7], in assay [3] and in assay [4] was “inactive” each time. Moreover, the result in [8] and in assay [5] was inactive.

Regarding `CN1CCN(C2=Nc3ccccc3Oc3ccc(Cl)cc32)CC1`, the figures for the Potency in assay [1], in assay [7] and in assay [3] were 11.2 µM (active), 5.01 µM (active) and 10 µM (active), respectively. Further, the Potency entry in assay [4] is “inactive”. For the same compound, the call in [5] was inactive.

Turning to `CCOC(=O)c1cnc2c(cnn2CC)c1NN=C(C)C`, the Potency entry in [1], in assay [2] and in assay [4] was “inactive” throughout. Besides, the result in assay [8] and in [5] was inactive.

Take `CC(C)COCC(CN(Cc1ccccc1)c1ccccc1)N1CCCC1` (stereo not given): the Potency entry in assay [1], in assay [2], in [3], in assay [4] and in assay [6] was “inactive” each time. Also, the compound was called inactive in assay [8] and in assay [5].

For `Brc1c(NC2=NCCN2)ccc2nccnc12`, the Potency result in assay [1], in [2] and in [4] was “inactive” throughout. The compound was called inactive in [5].

With `CCN1CCC[C@H]1CNC(=O)c1c(O)c(Cl)cc(Cl)c1OC`, the Potency result in assay [1], in assay [2], in assay [3], in assay [4] and in [6] was “inactive” each time.

Consider `CCCCNc1ccc(C(=O)OCCN(C)C)cc1`, for which the Potency result in assay [2], in assay [7], in assay [3] and in assay [4] was “inactive” each time. Besides, the call in [8] and in assay [5] was inactive.

As to `CCOC(=O)C1=C(C)NC(C)=C(C(=O)OC)C1c1cccc([N+](=O)[O-])c1` (stereo not given), the Potency in [1] was 12.6 µM (active); in assay [7], 6.31 µM (active); in [3], 11.2 µM (active). The Potency entry in assay [4] is “inactive”. The result in [5] was inactive.

As to `CNCCC(Oc1ccccc1OC)c1ccccc1` (stereo not given), the Potency entry in assay [1], in assay [3], in assay [4] and in assay [6] was “inactive” each time. Also, in assay [5], the call was inactive.

Take `Nc1c2c(nc3ccccc13)CCCC2O` (stereo not given): the Potency entry in assay [1], in [2], in assay [3], in [4] and in assay [6] was “inactive” throughout. The compound was called inactive in [8] and in [5].

For the compound `CCCNC(C)C(=O)Nc1ccccc1C` (stereo not given), the Potency result in assay [1], in assay [2], in [3], in [4] and in [6] was “inactive” in each case. The call in [8] and in assay [5] was inactive.

With `NC(N)=NC(=O)Cc1c(Cl)cccc1Cl`, the Potency entry in assay [2] and in assay [4] was “inactive” throughout. For the same compound, the values for the Potency in [7] and in assay [3] were 3.16 µM (active) and 1.41 µM (active), respectively. Moreover, the compound was classed as inactive in [8] and in [5].

With `CCCCNc1c(C(=O)OCC)c(C)nc2c1cnn2CC`, the figures for the Potency in [1], in [7] and in assay [3] were 14.1 µM (active), 11.2 µM (active) and 12.6 µM (active), respectively. Also, the compound was called inactive in [8]. Moreover, the Potency result in assay [4] was “inactive”.

For `NC(=Nc1ccccc1)Nc1ccccc1`, the call in [9] was inactive.

Consider `CCCCOCCOCCOCc1cc2c(cc1CCC)OCO2`, for which the call in assay [9] was inactive.
